# According to paper PMC7862700, “An all-to-all approach to the identification of sequence-specific readers for epigenetic DNA modifications on cytosine”:
# How the values were obtained:
# Assay in all cases: DAPPL (digital affinity profiling via proximity ligation, sequencing); 10 mM Tris-HCl pH 7.5, 50 mM NaCl, 1 mM DTT, 4% glycerol, room temperature, 30 min; GST-TFs on glutathione beads, 16-mer random dsDNA library, 0.1% formaldehyde crosslink after washing; high values mean tight binding
# FLI1 = target: T1, FLI1 (Homo sapiens, UniProt Q01543 1-452); details: protein: recombinant; tags: N-terminal GST; dsDNA, one strand shown
# T1 sequence: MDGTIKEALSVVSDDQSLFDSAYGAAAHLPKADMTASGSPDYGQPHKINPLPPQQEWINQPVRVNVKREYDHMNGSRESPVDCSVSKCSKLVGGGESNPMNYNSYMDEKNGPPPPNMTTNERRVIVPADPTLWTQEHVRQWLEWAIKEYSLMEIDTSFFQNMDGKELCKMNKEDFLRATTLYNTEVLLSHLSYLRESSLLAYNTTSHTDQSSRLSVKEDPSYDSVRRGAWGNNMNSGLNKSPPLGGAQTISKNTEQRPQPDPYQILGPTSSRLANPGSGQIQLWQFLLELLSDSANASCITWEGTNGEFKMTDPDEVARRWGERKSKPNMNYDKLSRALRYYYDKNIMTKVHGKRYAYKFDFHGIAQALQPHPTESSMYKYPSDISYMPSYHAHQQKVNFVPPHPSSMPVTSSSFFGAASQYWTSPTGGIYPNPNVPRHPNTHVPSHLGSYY
# How it was run: (§1)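 Binding signal is defined as a hexamer's read frequency for one factor over its frequency for the tag-only sample. To obtain reads, GST-fused human transcription factors were expressed in yeast, captured on glutathione beads, barcoded with DNA and pooled with that sample. Pools met 200 nmole of a 16-mer random double-stranded DNA library in Tris/NaCl/DTT/glycerol buffer for 30 min at room temperature before washing, 0.1% formaldehyde crosslinking, proximity ligation (BsaI/T4 ligase, 1 h, 37 °C), PCR and Illumina NextSeq500 sequencing.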
# ELK1 = target: T2, ELK1 (Homo sapiens, UniProt P19419 1-428); details: protein: recombinant; tags: N-terminal GST; dsDNA, one strand shown
# T2 sequence: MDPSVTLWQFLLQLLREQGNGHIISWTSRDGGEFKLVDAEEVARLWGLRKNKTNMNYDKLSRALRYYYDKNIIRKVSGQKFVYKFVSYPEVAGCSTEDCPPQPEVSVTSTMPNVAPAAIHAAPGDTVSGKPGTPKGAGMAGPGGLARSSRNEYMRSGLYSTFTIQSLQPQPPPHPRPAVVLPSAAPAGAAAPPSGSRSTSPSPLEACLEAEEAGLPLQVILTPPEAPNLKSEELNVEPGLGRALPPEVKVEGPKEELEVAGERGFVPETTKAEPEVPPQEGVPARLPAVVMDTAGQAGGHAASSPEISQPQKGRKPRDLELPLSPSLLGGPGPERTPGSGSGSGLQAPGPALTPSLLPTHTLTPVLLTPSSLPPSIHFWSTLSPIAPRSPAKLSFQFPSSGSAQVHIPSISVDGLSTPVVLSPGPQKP
# How it was run: as §1
# GABPA = target: T3, GABPA (Homo sapiens, UniProt Q06546 1-454); details: protein: recombinant; tags: N-terminal GST; dsDNA, one strand shown
# T3 sequence: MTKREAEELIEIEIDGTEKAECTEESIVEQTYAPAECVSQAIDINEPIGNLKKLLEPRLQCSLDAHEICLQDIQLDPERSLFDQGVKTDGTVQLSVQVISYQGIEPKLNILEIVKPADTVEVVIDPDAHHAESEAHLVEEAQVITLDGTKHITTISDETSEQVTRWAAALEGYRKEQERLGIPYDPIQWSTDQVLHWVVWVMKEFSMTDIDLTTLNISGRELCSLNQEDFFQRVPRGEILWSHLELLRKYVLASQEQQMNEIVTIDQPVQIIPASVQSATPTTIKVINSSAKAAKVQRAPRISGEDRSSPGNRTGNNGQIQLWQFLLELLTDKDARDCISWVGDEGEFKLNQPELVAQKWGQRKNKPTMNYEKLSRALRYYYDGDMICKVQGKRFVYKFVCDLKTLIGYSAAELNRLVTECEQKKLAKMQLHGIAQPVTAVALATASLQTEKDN
# How it was run: as §1
# ERG = target: T4, ERG (Homo sapiens, UniProt P11308 1-479); details: protein: recombinant; tags: N-terminal GST; dsDNA, one strand shown
# T4 sequence: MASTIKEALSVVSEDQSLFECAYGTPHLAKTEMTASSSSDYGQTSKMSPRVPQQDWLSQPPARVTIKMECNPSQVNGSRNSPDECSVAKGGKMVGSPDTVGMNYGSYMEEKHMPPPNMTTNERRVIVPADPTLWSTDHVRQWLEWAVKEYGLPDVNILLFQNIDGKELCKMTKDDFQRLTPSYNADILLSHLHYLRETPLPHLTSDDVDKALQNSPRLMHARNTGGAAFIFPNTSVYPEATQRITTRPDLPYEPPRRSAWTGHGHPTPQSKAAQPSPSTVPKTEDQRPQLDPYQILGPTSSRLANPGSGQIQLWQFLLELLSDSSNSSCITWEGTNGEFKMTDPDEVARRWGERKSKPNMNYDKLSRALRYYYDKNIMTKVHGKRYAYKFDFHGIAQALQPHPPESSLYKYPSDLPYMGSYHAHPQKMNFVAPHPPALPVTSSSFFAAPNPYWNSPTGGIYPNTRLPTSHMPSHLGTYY
# How it was run: as §1
# ELF1 = ELF1 (Homo sapiens, UniProt P32519 1-619); details: protein: recombinant; tags: N-terminal GST; dsDNA, one strand shown
# How it was run: as §1
# EHF = target: T5, EHF (Homo sapiens, UniProt Q9NZC4 1-300); details: protein: recombinant; tags: N-terminal GST; dsDNA, one strand shown
# T5 sequence: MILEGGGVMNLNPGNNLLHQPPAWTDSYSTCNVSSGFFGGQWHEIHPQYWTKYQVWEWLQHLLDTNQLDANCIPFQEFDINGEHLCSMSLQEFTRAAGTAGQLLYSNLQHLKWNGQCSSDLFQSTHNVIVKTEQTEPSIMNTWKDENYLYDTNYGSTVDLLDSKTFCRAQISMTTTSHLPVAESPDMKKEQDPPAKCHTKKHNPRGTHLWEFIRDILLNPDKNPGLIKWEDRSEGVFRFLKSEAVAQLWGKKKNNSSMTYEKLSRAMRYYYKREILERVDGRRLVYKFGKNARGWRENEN
# How it was run: as §1
# SPI1 = SPI1 (Homo sapiens, UniProt P17947 1-270); details: protein: recombinant; tags: N-terminal GST; dsDNA, one strand shown
# How it was run: as §1
# SPIB = SPIB (Homo sapiens, UniProt Q01892 1-262); details: protein: recombinant; tags: N-terminal GST; dsDNA, one strand shown
# How it was run: as §1
# ELK3 = target: T6, ELK3 (Homo sapiens, UniProt P41970 1-407); details: protein: recombinant; tags: N-terminal GST; dsDNA, one strand shown
# T6 sequence: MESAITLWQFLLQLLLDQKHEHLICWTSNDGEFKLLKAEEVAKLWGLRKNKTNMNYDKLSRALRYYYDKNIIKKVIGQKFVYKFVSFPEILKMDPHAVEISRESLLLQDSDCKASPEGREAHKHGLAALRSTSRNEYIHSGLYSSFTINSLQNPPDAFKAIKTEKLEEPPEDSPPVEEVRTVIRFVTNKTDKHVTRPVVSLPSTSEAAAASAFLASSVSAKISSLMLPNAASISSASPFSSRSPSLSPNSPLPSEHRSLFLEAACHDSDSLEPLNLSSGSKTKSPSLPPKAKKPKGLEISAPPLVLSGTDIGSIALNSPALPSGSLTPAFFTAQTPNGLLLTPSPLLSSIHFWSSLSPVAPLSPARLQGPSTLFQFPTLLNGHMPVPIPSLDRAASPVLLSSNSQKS
# How it was run: as §1
# FEV = target: T7, FEV (Homo sapiens, UniProt Q99581 1-238); details: protein: recombinant; tags: N-terminal GST; dsDNA, one strand shown
# T7 sequence: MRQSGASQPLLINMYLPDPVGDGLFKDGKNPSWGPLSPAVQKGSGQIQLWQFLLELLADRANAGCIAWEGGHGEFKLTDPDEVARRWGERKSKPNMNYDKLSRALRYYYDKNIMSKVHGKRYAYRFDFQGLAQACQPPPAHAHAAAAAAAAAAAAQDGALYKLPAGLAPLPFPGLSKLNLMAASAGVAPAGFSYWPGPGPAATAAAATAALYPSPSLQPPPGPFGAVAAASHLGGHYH
# How it was run: as §1
# ETV5 = ETV5 (Homo sapiens, UniProt P41161 1-510); details: protein: recombinant; tags: N-terminal GST; dsDNA, one strand shown
# How it was run: as §1
# HSF1 = HSF1 (Homo sapiens, UniProt Q00613 1-529); details: protein: recombinant; tags: N-terminal GST; chain copies: 3; dsDNA, one strand shown
# How it was run: as §1
# SPIC = target: T8, SPIC (Homo sapiens, UniProt Q8N5J4 1-248); details: protein: recombinant; tags: N-terminal GST; dsDNA, one strand shown
# T8 sequence: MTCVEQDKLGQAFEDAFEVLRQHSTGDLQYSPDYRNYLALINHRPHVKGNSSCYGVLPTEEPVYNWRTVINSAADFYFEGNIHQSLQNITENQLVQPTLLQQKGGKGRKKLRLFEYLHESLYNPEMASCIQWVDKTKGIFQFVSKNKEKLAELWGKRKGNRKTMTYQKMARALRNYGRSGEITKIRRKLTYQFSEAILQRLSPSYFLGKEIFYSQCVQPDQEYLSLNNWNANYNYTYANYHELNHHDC
# How it was run: as §1
# ELF4 = ELF4 (Homo sapiens, UniProt Q99607 1-663); details: protein: recombinant; tags: N-terminal GST; dsDNA, one strand shown
# How it was run: as §1
# ELK4 = target: T9, ELK4 (Homo sapiens, UniProt P28324-2 1-405); details: protein: recombinant; tags: N-terminal GST; dsDNA, one strand shown
# T9 sequence: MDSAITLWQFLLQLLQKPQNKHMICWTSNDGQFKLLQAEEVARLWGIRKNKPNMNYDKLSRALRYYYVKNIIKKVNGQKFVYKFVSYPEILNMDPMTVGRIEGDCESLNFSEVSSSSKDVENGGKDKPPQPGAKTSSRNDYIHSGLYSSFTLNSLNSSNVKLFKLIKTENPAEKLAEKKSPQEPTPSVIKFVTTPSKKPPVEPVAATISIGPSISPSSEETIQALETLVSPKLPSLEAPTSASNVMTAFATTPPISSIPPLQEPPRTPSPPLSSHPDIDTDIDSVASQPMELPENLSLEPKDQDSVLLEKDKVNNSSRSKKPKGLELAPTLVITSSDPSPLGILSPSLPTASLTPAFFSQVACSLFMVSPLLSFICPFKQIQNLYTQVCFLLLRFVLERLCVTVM
# How it was run: as §1
# ETV2 = target: T10, ETV2 (Homo sapiens, UniProt O00321 1-342); details: protein: recombinant; tags: N-terminal GST; dsDNA, one strand shown
# T10 sequence: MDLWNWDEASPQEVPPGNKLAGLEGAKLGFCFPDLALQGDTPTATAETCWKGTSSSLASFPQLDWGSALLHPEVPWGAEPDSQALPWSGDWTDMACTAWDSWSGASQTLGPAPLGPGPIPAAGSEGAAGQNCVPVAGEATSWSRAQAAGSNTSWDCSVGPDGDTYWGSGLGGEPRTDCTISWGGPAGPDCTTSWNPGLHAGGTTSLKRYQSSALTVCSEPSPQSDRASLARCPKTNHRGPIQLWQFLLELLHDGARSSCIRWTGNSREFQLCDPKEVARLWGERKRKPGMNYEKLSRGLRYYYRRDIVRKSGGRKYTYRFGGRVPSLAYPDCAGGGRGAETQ
# How it was run: as §1
# ELF3 = target: T11, ELF3 (Homo sapiens, UniProt P78545 1-371); details: protein: recombinant; tags: N-terminal GST; dsDNA, one strand shown
# T11 sequence: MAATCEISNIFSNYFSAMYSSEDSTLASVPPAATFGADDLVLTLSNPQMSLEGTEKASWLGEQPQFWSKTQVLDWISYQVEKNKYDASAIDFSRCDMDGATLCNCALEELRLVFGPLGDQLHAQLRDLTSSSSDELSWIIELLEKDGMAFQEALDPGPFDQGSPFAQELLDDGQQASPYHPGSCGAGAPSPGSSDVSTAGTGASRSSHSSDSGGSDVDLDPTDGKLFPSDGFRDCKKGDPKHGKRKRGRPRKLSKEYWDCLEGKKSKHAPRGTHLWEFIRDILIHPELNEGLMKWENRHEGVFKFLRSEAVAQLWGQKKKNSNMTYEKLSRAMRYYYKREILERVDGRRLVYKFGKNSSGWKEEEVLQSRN
# How it was run: as §1
# CRX = CRX (Homo sapiens, UniProt O43186 1-299); details: protein: recombinant; tags: N-terminal GST; dsDNA, one strand shown
# How it was run: as §1
# ETV1 = ETV1 (Homo sapiens, UniProt P50549 1-477); details: protein: recombinant; tags: N-terminal GST; dsDNA, one strand shown
# How it was run: as §1
# ELF1, sequence (P32519 whole entry): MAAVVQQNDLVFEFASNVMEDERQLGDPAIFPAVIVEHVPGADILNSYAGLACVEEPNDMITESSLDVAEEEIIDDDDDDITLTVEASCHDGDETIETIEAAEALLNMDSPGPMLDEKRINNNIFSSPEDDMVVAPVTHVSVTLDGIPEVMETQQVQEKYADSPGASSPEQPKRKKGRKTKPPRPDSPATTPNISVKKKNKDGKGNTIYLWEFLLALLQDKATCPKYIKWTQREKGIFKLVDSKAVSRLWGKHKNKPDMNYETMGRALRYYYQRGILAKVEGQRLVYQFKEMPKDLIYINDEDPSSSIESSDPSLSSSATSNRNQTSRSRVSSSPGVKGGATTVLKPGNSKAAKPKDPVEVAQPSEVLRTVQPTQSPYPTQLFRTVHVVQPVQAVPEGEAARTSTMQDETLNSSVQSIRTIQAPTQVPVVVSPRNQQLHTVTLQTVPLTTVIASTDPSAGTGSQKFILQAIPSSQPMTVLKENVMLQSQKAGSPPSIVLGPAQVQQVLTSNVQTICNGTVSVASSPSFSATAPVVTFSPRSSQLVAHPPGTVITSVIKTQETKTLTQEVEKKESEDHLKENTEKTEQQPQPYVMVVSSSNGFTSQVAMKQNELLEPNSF
# ETV1, sequence (P50549 whole entry): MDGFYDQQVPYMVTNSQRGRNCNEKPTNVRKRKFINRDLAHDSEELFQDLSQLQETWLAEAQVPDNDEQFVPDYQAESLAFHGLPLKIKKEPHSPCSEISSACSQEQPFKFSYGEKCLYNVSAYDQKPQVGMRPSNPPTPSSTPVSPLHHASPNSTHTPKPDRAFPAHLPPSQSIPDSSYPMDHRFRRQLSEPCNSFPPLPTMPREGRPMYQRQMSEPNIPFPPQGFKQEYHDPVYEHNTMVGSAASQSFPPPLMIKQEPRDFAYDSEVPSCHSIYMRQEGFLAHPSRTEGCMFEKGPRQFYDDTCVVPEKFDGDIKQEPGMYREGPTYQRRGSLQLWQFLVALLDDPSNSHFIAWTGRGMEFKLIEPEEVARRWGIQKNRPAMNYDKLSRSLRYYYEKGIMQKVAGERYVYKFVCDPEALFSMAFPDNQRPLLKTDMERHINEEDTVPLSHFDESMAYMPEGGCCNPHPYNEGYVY
# SPIB, sequence (Q01892 whole entry): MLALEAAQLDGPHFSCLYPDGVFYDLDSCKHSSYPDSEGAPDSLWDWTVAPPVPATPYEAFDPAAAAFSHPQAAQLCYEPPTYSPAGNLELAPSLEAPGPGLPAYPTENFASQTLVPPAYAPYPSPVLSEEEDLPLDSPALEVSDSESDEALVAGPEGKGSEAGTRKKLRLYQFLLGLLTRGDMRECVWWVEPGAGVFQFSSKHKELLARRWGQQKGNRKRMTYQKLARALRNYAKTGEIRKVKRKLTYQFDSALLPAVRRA
# HSF1, sequence (Q00613 whole entry): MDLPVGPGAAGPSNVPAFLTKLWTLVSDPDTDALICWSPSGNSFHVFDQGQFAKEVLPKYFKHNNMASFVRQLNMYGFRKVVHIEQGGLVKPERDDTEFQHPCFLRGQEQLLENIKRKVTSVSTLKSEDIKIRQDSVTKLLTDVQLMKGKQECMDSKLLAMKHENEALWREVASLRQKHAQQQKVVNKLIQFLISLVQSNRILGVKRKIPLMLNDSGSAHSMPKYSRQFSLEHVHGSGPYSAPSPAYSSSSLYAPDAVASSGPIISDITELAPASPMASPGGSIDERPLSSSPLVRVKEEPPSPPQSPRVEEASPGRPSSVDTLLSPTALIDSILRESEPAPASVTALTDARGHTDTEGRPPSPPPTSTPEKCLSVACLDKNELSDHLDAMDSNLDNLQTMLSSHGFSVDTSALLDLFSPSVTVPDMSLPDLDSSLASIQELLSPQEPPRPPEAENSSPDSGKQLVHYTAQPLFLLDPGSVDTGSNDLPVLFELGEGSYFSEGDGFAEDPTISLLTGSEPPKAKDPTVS
# ELF4, sequence (Q99607 whole entry): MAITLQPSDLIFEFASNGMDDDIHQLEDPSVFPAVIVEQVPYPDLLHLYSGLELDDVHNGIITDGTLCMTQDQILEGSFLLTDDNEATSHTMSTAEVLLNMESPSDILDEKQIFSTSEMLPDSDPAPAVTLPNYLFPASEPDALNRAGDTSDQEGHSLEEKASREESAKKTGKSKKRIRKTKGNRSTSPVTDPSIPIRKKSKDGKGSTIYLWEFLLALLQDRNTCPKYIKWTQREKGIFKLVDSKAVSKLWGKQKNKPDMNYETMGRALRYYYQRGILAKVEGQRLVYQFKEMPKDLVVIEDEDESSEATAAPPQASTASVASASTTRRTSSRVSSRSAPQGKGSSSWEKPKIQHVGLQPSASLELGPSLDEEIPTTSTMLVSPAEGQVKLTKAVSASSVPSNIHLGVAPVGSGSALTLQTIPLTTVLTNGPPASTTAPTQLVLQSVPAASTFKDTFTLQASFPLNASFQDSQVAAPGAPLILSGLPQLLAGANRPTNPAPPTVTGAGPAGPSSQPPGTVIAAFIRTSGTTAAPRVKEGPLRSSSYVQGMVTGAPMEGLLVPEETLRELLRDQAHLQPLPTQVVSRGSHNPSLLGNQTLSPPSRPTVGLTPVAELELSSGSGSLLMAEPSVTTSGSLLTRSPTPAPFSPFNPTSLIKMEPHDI
# CRX, sequence (O43186 whole entry): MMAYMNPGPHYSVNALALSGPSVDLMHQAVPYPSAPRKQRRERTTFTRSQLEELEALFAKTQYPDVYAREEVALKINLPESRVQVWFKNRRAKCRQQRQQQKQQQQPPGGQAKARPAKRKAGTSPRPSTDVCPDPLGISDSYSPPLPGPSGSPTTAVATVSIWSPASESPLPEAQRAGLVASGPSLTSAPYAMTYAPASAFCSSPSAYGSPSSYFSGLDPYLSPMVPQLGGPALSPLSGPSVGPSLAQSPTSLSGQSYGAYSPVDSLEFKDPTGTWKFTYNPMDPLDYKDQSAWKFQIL
# ETV5, sequence (P41161 whole entry): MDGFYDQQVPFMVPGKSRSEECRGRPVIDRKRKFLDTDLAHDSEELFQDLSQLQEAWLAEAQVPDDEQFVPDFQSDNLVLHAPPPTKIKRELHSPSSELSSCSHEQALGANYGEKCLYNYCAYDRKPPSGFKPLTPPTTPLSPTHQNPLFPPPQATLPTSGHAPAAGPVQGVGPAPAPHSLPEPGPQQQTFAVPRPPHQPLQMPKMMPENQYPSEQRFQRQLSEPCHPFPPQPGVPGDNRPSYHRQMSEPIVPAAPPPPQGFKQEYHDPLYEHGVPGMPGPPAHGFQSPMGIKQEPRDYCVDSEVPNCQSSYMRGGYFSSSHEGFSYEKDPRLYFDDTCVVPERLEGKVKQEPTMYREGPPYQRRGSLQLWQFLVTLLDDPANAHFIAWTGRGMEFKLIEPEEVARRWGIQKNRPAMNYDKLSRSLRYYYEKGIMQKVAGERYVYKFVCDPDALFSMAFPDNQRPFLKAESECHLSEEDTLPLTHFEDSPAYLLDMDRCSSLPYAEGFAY
sequence,measurement,setting,value
TACTCT,binding signal,FLI1,"1.37 fold enrichment (6-mer frequency, TF over GST control)"
same,binding signal,ELK1,"1.5 fold enrichment (6-mer frequency, TF over GST control)"
same,binding signal,GABPA,"1.52 fold enrichment (6-mer frequency, TF over GST control)"
same,binding signal,ERG,"1.34 fold enrichment (6-mer frequency, TF over GST control)"
same,binding signal,ELF1,"1.42 fold enrichment (6-mer frequency, TF over GST control)"
same,binding signal,EHF,"1.45 fold enrichment (6-mer frequency, TF over GST control)"
same,binding signal,SPI1,"1.44 fold enrichment (6-mer frequency, TF over GST control)"
same,binding signal,SPIB,"1.33 fold enrichment (6-mer frequency, TF over GST control)"
same,binding signal,ELK3,"1.56 fold enrichment (6-mer frequency, TF over GST control)"
same,binding signal,FEV,"1.33 fold enrichment (6-mer frequency, TF over GST control)"
same,binding signal,ETV5,"1.45 fold enrichment (6-mer frequency, TF over GST control)"
same,binding signal,HSF1,"1.37 fold enrichment (6-mer frequency, TF over GST control)"
same,binding signal,SPIC,"1.28 fold enrichment (6-mer frequency, TF over GST control)"
same,binding signal,ELF4,"1.42 fold enrichment (6-mer frequency, TF over GST control)"
same,binding signal,ELK4,"1.44 fold enrichment (6-mer frequency, TF over GST control)"
same,binding signal,ETV2,"1.43 fold enrichment (6-mer frequency, TF over GST control)"
same,binding signal,ELF3,"1.49 fold enrichment (6-mer frequency, TF over GST control)"
same,binding signal,CRX,"1.6 fold enrichment (6-mer frequency, TF over GST control)"
same,binding signal,ETV1,"1.47 fold enrichment (6-mer frequency, TF over GST control)"
